High-throughput results (PubChem BioAssay)
Cy5 interf NS3h: enhances or quenches Cy5 fluorescence in NS3h assay | Cy5-dT15 DNA with NS3h, fluorescence interference; actives lie on both sides; signal over control mean, under 1 quenches | fluorescence interference ratio at 100 µM | 16,000 tested, 6% active | AID 720488;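 active = compound fluorescence over control fluorescence at most 0.8, a quencher, or at least a set upper limit, an enhancer; inactive = ratio between 0.8 and the set upper limit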
NS3h inh CB: blocks HCV NS3 helicase binding to DNA; AID 687043; 16,000 tested, 1.6% active; NS3h Cy5-dT15 DNA binding, fluorescence polarization; inhibition, % at 100 µM;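 active = inhibition above the average over every tested compound plus 3 SD, cut at about 40% in these data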
Numbers without * were called inactive. This is a sample that favours compounds with a hit; in the whole collection about 6.8% have one here.

SMILES	Cy5 interf NS3h	NS3h inh CB
COc1cc(OC)c([N+](=O)[O-])cc1C=O	0.65*	9
O=C(c1cnn2c1NC(c1ccco1)CC2C(F)(F)F)N1CCN(Cc2ccccc2)CC1 (stereo not given)	0.7*	5
COc1ccc2c(c1)-c1c(ssc1=S)C(C)(C)N2C(=O)CSc1nc(C)cc(C)n1	0.9	6
O=Cc1ccc(OC(=O)c2ccccc2I)cc1	0.7*	15
CS(=O)(=O)N(CC(=O)Nc1cccc(Cl)c1)c1cccc(C(F)(F)F)c1	0.99	21
Cc1nc(Nc2nc(O)cc(=O)[nH]2)nc2c(C)cccc12	0.64*	-4
C=CCN1C(=O)/C(=C/c2ccccc2OCc2ccccc2Cl)SC1=S	0.65*	10
CS(=O)(=O)N(CC(=O)O)c1ccc(Br)cc1	0.95	6
CCCCOc1ccc(C(=O)NCc2ccccc2F)cc1	0.96	12
COc1ccc(C(=O)O/N=C2\C(=O)N(C)c3ccccc32)cc1OC	1.1	-2
O=C1NC(=O)N(c2ccc(Cl)cc2)C(=O)/C1=C\c1cccc(O)c1	0.99	-2
O=C(c1nn2c(C(F)(F)F)cc(-c3ccccc3)nc2c1Cl)N1CCCC1	0.93	9
CC1CCN(C(=O)COc2ccc(-c3ccccc3)cc2)CC1	0.67*	25
O=C(N/N=C\c1ccc(Cl)cc1)c1ccc(O)cc1	0.93	0
CC(=O)CC(=O)Nc1ccc(Cl)cn1	1	5
COc1ccc(NC(=O)CN(c2ccc(Cl)cc2)S(=O)(=O)c2ccccc2)cc1	1	11
COc1ccc(/C=C2/Sc3ccccc3C2=O)cc1	0.95	14
COc1ccccc1/C=N\N=C1/NC(=O)C(CC(=O)Nc2cccc(C)c2C)S1 (stereo not given)	1	15
O=C(/C=C/c1ccc(-c2cccc([N+](=O)[O-])c2)o1)c1cccs1	1.1	-5
Nc1nonc1-n1nnc(CN2CCCCCC2)c1CN1CCCCCC1	1.2*	3
COc1cc(/C=C2/C(=O)N(c3ccccc3)N=C2C)cc(I)c1O	0.69*	17
CCOC(=O)C1=C(C)N=c2s/c(=C\c3ccc([N+](=O)[O-])o3)c(=O)n2C1c1ccc(OCC)cc1 (stereo not given)	0.86	-6
COc1ccc(NC(=O)CCC2CCCCC2)cc1	0.92	10
O=C1S/C(=C/c2ccc3c(c2)OCO3)C(=O)N1CN1CCCC1	0.57*	-8
CC1C(c2ccccc2)NC(c2ccccc2)C(C)C1O (stereo not given)	1	-4
SMILES	Cy5 interf NS3h	NS3h inh CB
CCOC(=O)c1nc2nc(-c3cccs3)cc(C(F)(F)F)n2n1	0.75*	8
O=C(Nc1cc(NC(=O)C(F)(F)F)cc([N+](=O)[O-])c1)C(F)(F)F	0.94	-4
NC(=O)C(=O)NCc1ccc(Cl)cc1	0.65*	3
CCOc1ccc(C=C2C(=O)NC(=O)NC2=O)cc1OCC	1.1	18
COCCOC(=O)C1=C(C)NC(C)=C(C(=O)OCCOC)C1c1cn(-c2ccccc2)nc1-c1ccc(F)cc1	1.1	7
O=C1C2C3C=CC(C4CC34)C2C(=O)N1c1cccc(Cl)c1 (stereo not given)	1.1	2
CCOC(=O)c1ccc(N2NC(=O)/C(=C/c3cc(Br)ccc3O)C2=O)cc1	0.69*	-14
CCCC(O)=C1C(=O)CC(C)(C)CC1=Nc1ccccc1	1.1	-2
CCC(C(=O)Nc1cccc(C)c1)c1ccccc1 (stereo not given)	0.96	10
O=C(Nc1cccc([N+](=O)[O-])c1)C1C2C3CCC(C3)C12 (stereo not given)	0.98	3
CC(C)CNC(=O)CN(c1ccc(C(C)C)cc1)S(=O)(=O)c1ccccc1	1	12
COc1ccc(C(=O)Nc2cc(C)nc3ccccc23)cc1OC	0.94	1
CCOc1ccc(-c2nnc(NC(=O)Nc3ccccc3)s2)cc1	0.74*	12
COc1cc(/C=C2\C(=O)NN(c3ccccc3)C2=O)ccc1OCc1ccccc1F	0.56*	36
C#Cc1cccc(N2C(=O)c3ccc(C(=O)O)cc3C2=O)c1	0.98	12
COC(=O)c1ccccc1NC(=O)c1cc2nc(-c3ccccc3)cc(C)n2n1	0.73*	14
O=C(O/N=C(\c1ccccc1)c1ccncc1)c1ccc(Br)cc1	0.66*	25
Cc1ccc(N=C(NO)c2ccc(Cl)cc2Cl)cc1	0.68*	15
Nc1ccc(C(=O)c2ccc(N)c(N)c2)cc1N	1.1	5
CN(C)c1ccc(NC2=NS(=O)(=O)c3ccccc32)cc1	0.95	0
Cc1cc2ncn(C(=O)c3ccc([N+](=O)[O-])cc3)c2cc1C	0.94	7
COc1ccc(N2C(=O)CC(Cc3ccc(Cl)cc3)C2=O)cc1 (stereo not given)	0.69*	21
CS(=O)(=O)N1CCN(Cc2ccccc2Br)CC1	0.67*	-2
O=C1CC(c2ccccc2)CC2=C1C(c1cc([N+](=O)[O-])ccc1Cl)Nc1ccccc1N2 (stereo not given)	1	2
O=C(Nc1ccc(Nc2ccccc2)cc1)c1cccc2ccccc12	0.91	9
SMILES	Cy5 interf NS3h	NS3h inh CB
Cn1c(=O)c2c(ncn2CC(=O)Nc2nc(-c3ccccc3)cs2)n(C)c1=O	1	2
O=C1NC(=S)N(c2ccccc2)C(=O)/C1=C/c1ccc(-c2cccc(Cl)c2Cl)o1	0.96	13
OCC(O)COC(c1ccccc1)(c1ccccc1)c1ccccc1 (stereo not given)	0.92	27
CC(=O)c1c(-c2ccc(C)cc2)c2ccccc2[nH]c1=O	0.91	-1
COc1cc(/C=C2/SC(=S)N(CCC(=O)Nc3ccccc3C(=O)O)C2=O)cc(OC)c1OC	0.9	17
O=C(O)COc1ccc(N2C(=O)c3c(Cl)c(Cl)c(Cl)c(Cl)c3C2=O)cc1	0.95	10
N/C(=N/OC(=O)c1cccc(Br)c1)c1ccncc1	0.89	8
CCNC(=O)CC1S/C(=N/N=C\c2ccco2)NC1=O (stereo not given)	1.1	-2
CCOc1ccc(C(=O)Nc2ccc(NC(=O)CC)cc2)cc1Cl	0.73*	16
CC(C)(C)C(=O)/C=C(O)\C(O)=C/C(=O)C(C)(C)C	0.96	17
N#C/C(=C\c1ccc(-c2ccc(Cl)cc2)o1)C(=O)Nc1cccc2ncccc12	0.55*	-42
CCOc1ccc2nc(SCC(=O)c3ccc(C)cc3C)sc2c1	0.76*	4
COc1ccc(/C=C2/SC(=S)N(c3cccc(Cl)c3)C2=O)c2ccccc12	1.1	16
Cc1ccc(N2C(=O)/C(=C/c3ccc(OCc4cccc(C(=O)O)c4)cc3)C(=O)NC2=S)cc1	1.1	28
CS(=O)(=O)N1CCN(CCCc2ccccc2)CC1	1	-5
COc1cccc2c1CC/C(=C\c1ccccc1)C2=O	0.9	20
Cc1nc2ccccc2n1S(=O)(=O)c1cccc(Cl)c1Cl	0.98	8
O=C(/C=C/c1ccc(F)cc1)Nc1cccc([N+](=O)[O-])c1	0.86	27
COc1cc(/C=C2/C(=O)NN(c3ccc(C)c(C)c3)C2=O)cc([N+](=O)[O-])c1O	0.72*	10
Oc1ccc(Br)cc1CN1CCN(Cc2cccc3ccccc23)CC1	0.93	-8
CCOc1ccc(N(CC(=O)Nc2ccccc2CC)S(=O)(=O)c2ccc(SC)cc2)cc1	0.94	14
